This is an account of results in PubChem BioAssay (NCATS).

Results filed as inconclusive are left out. Activity calls are given as the source filed them. The call rests on the fitted dose curve; in most records, active means well fitted inhibition curve with a large enough effect; inconclusive means small, poorly fitted or top-dose-only effect; inactive means flat fitted curve, though single readings scatter.

Assay in all cases: qHTS profiling for inhibitors of Plasmodium falciparum proliferation (AID 504749); further: nearly all actives have a fitted effect of over 60% in size
Details in all cases: P. falciparum in erythrocytes, SYBR Green DNA, 72 h; series mostly up to 28.7 µM
Background: In qHTS, concentration-response curves come from the screen itself.

One test concerns P93_24. The procedure, abridged:
(§1)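 P. falciparum-infected erythrocytes (0.3% parasitemia, 2.5% hematocrit) incubated with compound 72 h at 37 C, 5% CO2. Parasite DNA detected by SYBR Green after lysis, overnight at room temperature; normalised to 0.29 uM artemisinin and DMSO.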

Another test relates to P94_40. The procedure, abridged:
as §1

The next test concerns PAD. The procedure, abridged: as §1
A further test deals with PC15. The method in brief:
as §1

The subject of another test is PC26. The procedure, abridged:
as §1

Another test deals with SC27B. The procedure, abridged:
as §1

Another test has as its system TAB109. The method in brief: as §1
The subject of another test is TAB113. The method in brief: as §1
The test system of the next test is TAB165. The method in brief:
as §1

In a further test the test system is PC49. The procedure, abridged:
as §1
Potency means the concentration at half of the fitted maximal effect.

For the compound `CCCCN(CCCC)CCC(O)c1cc2c(Cl)cc(Cl)cc2c2cc(C(F)(F)F)ccc12` (centres undefined), the Potency is 0.0056 µM (active) in the test on P93_24; 0.0032 µM (active) in the test on P94_40; 0.0045 µM (active) in the test on PAD; 0.0089 µM (active) in the test on PC15; 0.0102 µM (active) with PC26; 0.0126 µM (active) in the test with SC27B. Besides, the figures for the Potency with TAB109, with TAB113 and in the test with TAB165 were 0.0071 µM (active), 0.0079 µM (active) and 0.0079 µM (active), respectively.
In the case of `c1ccc2[nH]c(-c3cscn3)nc2c1`, the Potency entry in the test on P93_24, with P94_40, with PAD, with PC15, in the test with PC49 and in the test with SC27B was “inactive” in each case. Moreover, the Potency entry in the test on TAB109, with TAB113 and in the test on TAB165 was “inactive” in each case.
As for `O=C(OC1C[C@H]2CC[C@@H](C1)[N+]21CCCC1)C(O)(c1ccccc1)c1ccccc1` (some centres undefined), the Potency in the test on P93_24 is 2.24 µM (active); in the test with P94_40 it was 4.47 µM (active); in the test with TAB109, 3.55 µM (active); with TAB165, 3.98 µM (active). The Potency entry in the test on PC15 and in the test on PC49 was “inactive” throughout.
As to `CC(C)c1ccc2oc3nc(N)c(C(=O)O)cc3c(=O)c2c1`, the Potency result in the test with P93_24, in the test with P94_40, with PC15, in the test on PC26, in the test with PC49 and in the test with TAB109 was “inactive” each time. Moreover, the Potency result in the test with TAB165 is “inactive”.
Regarding `CC1=C(C)C(=O)C(C(CCCCCC(=O)O)c2ccccc2)=C(C)C1=O` (centres undefined), the Potency result in the test with P93_24, with P94_40, in the test with PAD, in the test on PC15, in the test with PC49 and in the test on TAB109 was “inactive” throughout. In addition, the Potency entry in the test on TAB113 is “inactive”.
For `CCC[C@@H]1C[C@@H](C(=O)N[C@@H]([C@H]2O[C@H](SC)[C@H](O)[C@@H](O)[C@H]2O)[C@@H](C)O)N(C)C1`, the Potency entry with PAD, in the test on PC15, with PC49 and in the test with TAB113 was “inactive” in each case.
Take `O=C1CCc2ccc(OCCCCN3CCN(c4cccc(Cl)c4Cl)CC3)cc2N1`: in the test with P93_24, the Potency is 10 µM (active). Besides, the Potency result with PC26 and in the test with PC49 was “inactive” each time.
Consider `O=C1c2ccccc2-c2n[nH]c3cccc1c23`, for which the Potency result in the test on P93_24, with P94_40, in the test with PAD, in the test on PC15, in the test with PC49 and in the test with SC27B was “inactive” throughout. Also, the Potency entry with TAB109, with TAB113 and in the test on TAB165 was “inactive” throughout.
In the case of `Cc1cc(C2CCCCC2)n(O)c(=O)c1`, the Potency in the test on P93_24, with PC15 and in the test with TAB165 was 3.16 µM (active) in each case. In addition, in the test on PC49, the Potency entry was “inactive”.
As for `CC[C@]1(O)C[C@H]2CN(CCc3c([nH]c4ccccc34)[C@@](C(=O)OC)(c3cc4c(cc3OC)N(C=O)[C@H]3[C@@](O)(C(=O)OC)[C@H](OC(C)=O)[C@]5(CC)C=CCN6CC[C@]43[C@@H]65)C2)C1`, the Potency was 3.16 µM (active) in the test on P94_40, 1.58 µM (active) in the test with SC27B, 2 µM (active) in the test with TAB109 and 2.51 µM (active) in the test on TAB113. For the same compound, the Potency entry in the test on PC15 and in the test on PC49 was “inactive” throughout.
For `Cc1nc(Nc2ncc(C(=O)Nc3c(C)cccc3Cl)s2)cc(N2CCN(CCO)CC2)n1`, the Potency entry in the test with TAB109 and with TAB113 was “inactive” throughout. Moreover, the Potency in the test with TAB165 was 12.6 µM (active).
Take `N=C(N)c1ccc2cc(OC(=O)c3ccc(N=C(N)N)cc3)ccc2c1`: the Potency result with PAD is “inactive”.
As for `Cc1c(C(=O)NN2CCCCC2)nn(-c2ccc(Cl)cc2Cl)c1-c1ccc(Cl)cc1`, the Potency in the test with P93_24 is 10 µM (active); in the test on P94_40, 11.2 µM (active); in the test with PC26 it was 16.9 µM (active); with SC27B it was 10 µM (active); in the test with TAB165, 10 µM (active).
As to `O=C(O)c1cn(-c2ccc(F)cc2)c2cc(N3CCNCC3)c(F)cc2c1=O`, the Potency result with PAD, with PC15, in the test on PC26, in the test on PC49, in the test on SC27B and in the test with TAB113 was “inactive” in each case.
`CCCCC(CC)COC(=O)C(C#N)=C(c1ccccc1)c1ccccc1` (centres undefined): the Potency result with PAD, in the test on PC26 and in the test on PC49 was “inactive” each time. The Potency in the test with SC27B and in the test with TAB165 was 8.91 µM (active) throughout.
For `Nc1nc(Cl)nc2c1ncn2[C@H]1C[C@H](O)[C@@H](CO)O1`, the Potency result in the test with P93_24, with P94_40, in the test on PAD, in the test with PC15, in the test on PC49 and in the test with SC27B was “inactive” in each case. Moreover, the Potency result in the test on TAB109, in the test on TAB113 and with TAB165 was “inactive” each time.
Take `CN(c1nccc(=O)[nH]1)C1CCN(c2nc3ccccc3n2Cc2ccc(F)cc2)CC1`: the Potency entry in the test on P93_24, in the test on PAD, in the test with PC49, in the test with SC27B, in the test on TAB113 and in the test on TAB165 was “inactive” in each case.
In the case of `COCCCOc1ccnc(CS(=O)c2nc3ccccc3[nH]2)c1C` (centres undefined), the Potency entry with P94_40, in the test with PC15, in the test on PC49, in the test on SC27B, in the test on TAB109 and in the test with TAB113 was “inactive” throughout. Besides, in the test with PC26, the Potency is 19 µM (active).
`CCN(CCO)CCCC(C)Nc1ccnc2cc(Cl)ccc12` (centres undefined): the Potency result with P93_24, in the test on P94_40, in the test on PAD, in the test on PC26, with PC49 and in the test with SC27B was “inactive” each time. Also, the Potency entry in the test on TAB109, in the test on TAB113 and with TAB165 was “inactive” each time.
`Cc1cc2c(s1)Nc1ccccc1N=C2N1CCN(C)CC1`: the Potency result in the test with P93_24, with P94_40, with PAD, in the test on PC15, in the test with PC49 and in the test on SC27B was “inactive” each time. Moreover, the Potency entry in the test with TAB109, in the test with TAB113 and in the test on TAB165 was “inactive” in each case.
For `COC1=C(OC)C(=O)C(CCCCCCCCCCO)=C(C)C1=O`, the Potency entry in the test with P93_24, in the test with PAD, in the test with PC15, in the test with PC26, in the test with PC49 and with SC27B was “inactive” each time. Further, the Potency entry with TAB109 is “inactive”.
Regarding `CN1CCC(=C2c3ccccc3CCc3sccc32)CC1`, the Potency is 8.91 µM (active) in the test with PC49 and 4.47 µM (active) in the test on TAB165.
`CCc1nc(N)nc(N)c1-c1ccc(Cl)cc1`: the Potency entry in the test on P93_24, in the test on P94_40, with PAD, in the test on PC15, with PC49 and in the test with SC27B was “inactive” throughout. The Potency entry with TAB109 and in the test with TAB113 was “inactive” each time. The Potency in the test on TAB165 is 0.178 µM (active).
For `NNc1nncc2ccccc12`, the Potency in the test on P93_24 was 3.98 µM (active); in the test on P94_40, 3.55 µM (active). Moreover, the Potency entry in the test on PC49 was “inactive”.
As for `CN(C)c1ccc2nc3ccc(=[N+](C)C)cc-3sc2c1`, the Potency in the test on P93_24 is 0.0316 µM (active); with P94_40 it was 0.0447 µM (active); in the test with PAD, 0.0316 µM (active); in the test on PC26, 0.0675 µM (active); in the test with SC27B, 0.0631 µM (active); with TAB109, 0.0501 µM (active). The Potency in the test on TAB113 is 0.0501 µM (active); in the test on TAB165 it was 0.0708 µM (active). The Potency entry in the test with PC49 is “inactive”.
In the case of `Cc1cc(=O)oc2cc(O)ccc12`, the Potency entry in the test with P93_24, in the test with P94_40 and in the test with PAD was “inactive” each time. For the same compound, the Potency with PC15 was 1.12 µM (active); in the test with TAB113, 1 µM (active).
For the compound `COc1ccc2cc([C@H](C)C(=O)O)ccc2c1`, the Potency entry in the test with P94_40, in the test with PAD, with PC15, in the test with PC26, in the test with PC49 and in the test on SC27B was “inactive” throughout. For the same compound, the Potency result with TAB109, in the test on TAB113 and in the test on TAB165 was “inactive” each time.
With `CCCCCCCCOc1ccccc1C(=O)Nc1ccc(C(=O)OCC[N+](C)(CC)CC)cc1`, the Potency is 12.6 µM (active) in the test on P93_24, 7.94 µM (active) in the test on TAB109, 10 µM (active) with TAB113 and 6.31 µM (active) in the test on TAB165.
Take `Cc1ccc(NC(=O)c2ccc(CN3CCN(C)CC3)cc2)cc1Nc1nccc(-c2cccnc2)n1`: the Potency was 10 µM (active) in the test with P93_24; 11.2 µM (active) in the test with P94_40; 10 µM (active) in the test on PAD; 15.1 µM (active) in the test with PC26; 10 µM (active) in the test on TAB109; 12.6 µM (active) in the test with TAB113. In addition, the Potency in the test with TAB165 is 11.2 µM (active).
